Values joined by “and” are separate entries in the source; they are usually repeats but may differ in a detail not shown here. Equal entries are not always repeated. Results filed as inconclusive are left out. Entries that show only a call come without a potency. Where a structure was tested more than once in an assay, its records may differ in their call. Active and inactive are the calls of the source. Unless noted, calls come from the whole dose curve; as a rule, active = well fitted curve in the direction sought with a large enough effect in the repeat runs; inconclusive = weak or mixed curves; inactive = no such curve, though single readings can be large; an effect the other way counts as inactive or inconclusive.
Assays:
[1] = qHTS assay for small molecule agonists of the p53 signaling pathway (AID 651631; calls by dose curve; note: nearly all actives have a fitted effect of over 15% in size; note: potency is the fitted concentration of half-maximal effect)
Summary of the method: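 We treat p53RE-bla HCT-116 cells with compounds for 16 h at 37 °C, add LiveBLAzer B/G FRET substrate for 2 h at room temperature, and measure fluorescence intensity.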

[2] = qHTS assay for small molecule agonists of the p53 signaling pathway - cell viability (AID 651633; calls by dose curve; note: nearly all actives have a fitted effect of over 30% in size; note: potency is the fitted concentration of half-maximal effect)
Summary of the method: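 p53RE-bla cells were treated with compound for 16 hours at 37 C. Cytotoxicity was then measured as CellTiter-Glo luminescence after 30 min at room temperature.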

[3] = qHTS assay for small molecules that induce genotoxicity in human embryonic kidney cells expressing luciferase-tagged ATAD5 - cell viability (AID 651634; calls by dose curve; note: nearly all actives have a fitted effect of over 25% in size; note: potency is the fitted concentration of half-maximal effect)
Summary of the method: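 HEK293T cells carrying luciferase-tagged ATAD5, 2,000 cells/well, exposed to compound for 15.5 hr at 37C. Viability read as live-cell protease activity by CellTiter-Fluor fluorescence after 30 min at 37C.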

[4] = qHTS assay for small molecule disruptors of the mitochondrial membrane potential - cell viability (AID 720634; calls by dose curve; note: nearly all actives have a fitted effect of over 20% in size; note: potency is the fitted concentration of half-maximal effect)
Summary of the method: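 HepG2 cells, 2,000 per well, attached overnight, then treated 1 hr at 37 C, 5% CO2. Viability read as ATP by CellTiter-Glo luminescence after 30 min at room temperature. Read in the same wells as the m-MPI membrane-potential dye assay.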

[5] = qHTS assay for small molecule disruptors of the mitochondrial membrane potential (AID 720635); note: potency is the fitted concentration of half-maximal effect
Summary of the method: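 HepG2 cells exposed to compound 1 hr at 37C, then Mito-MPS dye 30 min. Ratio read of aggregate (540/590 nm) versus monomer (490/535 nm) fluorescence.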

[6] = qHTS assay to test for compound auto fluorescence at 590 nm (red) in HepG2 cells (AID 720674)
Summary of the method: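 Fluorescence at 590 nm emission following 540 nm excitation was recorded from HepG2 wells one hour after compound transfer, with DMSO-only wells as vehicle and Rose Bengal sodium equivalency as the scale.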

[7] = qHTS assay to test for compound auto fluorescence at 535 nm (green) in HepG2 cells (AID 720675)
[8] = qHTS assay to test for compound auto fluorescence at 460 nm (blue) in HEK293 cells (AID 720678)
Summary of the method: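 Cells were seeded and left to adhere for 4-5 hr at 37C. Compounds were then pin-transferred. After an overnight incubation at 37C under 5% CO2, intrinsic fluorescence at 405/460 nm was measured and referenced to triamterene.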

[9] = qHTS assay to test for compound auto fluorescence at 590 nm (red) in HEK293 cells (AID 720679)
Summary of the method: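 Each well held 2,000 HEK293 cells in medium containing 10% dialyzed FBS. Following 4-5 hr attachment at 37C, 23 nL test compound or DMSO was added; plates sat overnight, and red fluorescence (540/590nm) was recorded.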

[10] = qHTS assay for small molecules that induce genotoxicity in human embryonic kidney cells expressing luciferase-tagged ATAD5 (AID 651632); note: nearly all actives have a fitted effect of over 15% in size
Summary of the method: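 HEK293T cells carrying luciferase-tagged ATAD5 were given compound or DMSO vehicle and incubated 16 hr at 37C, 5% CO2. Luciferase activity was read after 30 min at room temperature with Amplite; a rise signals genotoxic stress.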

SMILES	Potency [1]	Potency [2]	Potency [3]	Potency [4]	Potency [5]	outcome [6]	outcome [7]	outcome [8]	outcome [9]	outcome [10]
N#CS	inactive	inactive	inactive	inactive	inactive	inactive	inactive	inactive	inactive	
Cc1cc(-c2ccc(N)c(C)c2)ccc1N	inactive	inactive	inactive	inactive	inactive	inactive	inactive	inactive	inactive	inactive
Nc1ccc(-c2ccc(N)c(Cl)c2)cc1Cl	9.74 µM (active) and 12.8 µM (active) and 21.7 µM (active)	54.8 µM (active) and inactive	54.8 µM (active) and 57 µM (active) and 54.5 µM (active)	27.4 µM (active) and 50.8 µM (active) and 34.4 µM (active)	5.48 µM (active) and 16.1 µM (active) and 8.63 µM (active)	inactive	inactive	inactive	inactive	inactive
CCCC[N+]1(C)CCCCC1		inactive	inactive	inactive	inactive	inactive	inactive	inactive	inactive	inactive
CNC	inactive	inactive		inactive	inactive	inactive	inactive	inactive	inactive	
O=[N+]([O-])c1ccccc1O	inactive	inactive	inactive	inactive	inactive	inactive	inactive	inactive	inactive	inactive
O=C(O)C(Cl)(Cl)Cl	inactive	inactive	inactive	inactive	inactive	inactive	inactive	inactive	inactive	inactive
O=C(O)CC(O)(CC(=O)O)C(=O)O	inactive	inactive	inactive	inactive	inactive	inactive	inactive	inactive	inactive	inactive
O=P1(N(CCCl)CCCl)NCCCO1 (stereo unspecified)	inactive	inactive	inactive	inactive	inactive	inactive	inactive	inactive	inactive	inactive
CCn1cc[n+](C)c1C		inactive	inactive	inactive	inactive	inactive	inactive	inactive	inactive	inactive
CCCCCCCCCCCCCCCCn1cc[n+](C)c1	inactive	27.9 µM (active) and 69.2 µM (active) and 30.7 µM (active)			17.6 µM (active) and inactive and 17.4 µM (active)	inactive	inactive	inactive	inactive	inactive
CCCC[N+]1(C)CCCC1	inactive	inactive	inactive	inactive	inactive	inactive	inactive	inactive	inactive	inactive
OCCOc1ccccc1	inactive	inactive	inactive	inactive	inactive	inactive	inactive	inactive	inactive	inactive
CCC[N+]1(C)CCCCC1		inactive	inactive	inactive	inactive	inactive	inactive	inactive	inactive	inactive
CCOP(=S)(OCC)Oc1ccc2c(C)c(Cl)c(=O)oc2c1	inactive	inactive	inactive	inactive and 24.3 µM (active)	19.5 µM (active) and 61.1 µM (active)	inactive	inactive	inactive	inactive	
CCCCn1cc[n+](C)c1C		inactive	inactive	inactive	inactive	inactive	inactive	inactive	inactive	inactive
Oc1ccccc1-c1ccccc1	inactive	inactive	inactive	inactive	21.7 µM (active) [middle of 4 runs]	inactive	inactive	inactive	inactive	inactive
Nc1ccccc1	inactive	inactive	inactive	inactive	inactive	inactive	inactive	inactive	inactive	inactive
C[C@]12CCC(=O)C=C1CC[C@@H]1[C@@H]2CC[C@]2(C)C(=O)CC[C@@H]12	inactive	inactive	inactive	inactive	inactive	inactive	inactive	inactive	inactive	inactive
O=C(O)c1nc(Cl)ccc1Cl	inactive	inactive	inactive	inactive	inactive	inactive	inactive	inactive	inactive	inactive
CCNc1nc(Cl)nc(NCC)n1	inactive	inactive	inactive	inactive	inactive	inactive	inactive	inactive	inactive	inactive
COc1ccc(N)cc1	inactive	inactive	inactive	inactive	inactive	inactive	inactive	inactive	inactive	inactive

SMILES	Potency [1]	Potency [2]	Potency [3]	Potency [4]	Potency [5]	outcome [6]	outcome [7]	outcome [8]	outcome [9]	outcome [10]
CC(=O)[O][Hg][c]1ccccc1	596 nM (active) and 762 nM (active) and 1.22 µM (active)	473 nM (active) and 382 nM (active) and 386 nM (active)	1.68 µM (active) and 606 nM (active) and 1.37 µM (active)	5.31 µM (active) and 1.21 µM (active) and 2.43 µM (active)	4.73 µM (active) and 1.08 µM (active) and 1.93 µM (active)	inactive	inactive	inactive	inactive	inactive
C1CCC(NC2CCCCC2)CC1	inactive	inactive	inactive	inactive	inactive	inactive	inactive	inactive	inactive	inactive
COCC(=O)N(c1c(C)cccc1C)C(C)C(=O)OC (stereo unspecified)	inactive	inactive	inactive	inactive	inactive	inactive	inactive	inactive	inactive	inactive
Cc1cc(Cl)ccc1OCC(=O)O	inactive	inactive	inactive	inactive	inactive	inactive	inactive	inactive	inactive	inactive
O=C(O)COc1ccc(Cl)cc1Cl	inactive	inactive	inactive	inactive	inactive	inactive	inactive	inactive	inactive	
CCCC[n+]1cccc(C)c1	inactive	inactive	inactive	inactive	inactive	inactive	inactive	inactive	inactive	inactive
Nc1ccc(-c2ccc(N)cc2)cc1	inactive	inactive	inactive	inactive		inactive	inactive	inactive	inactive	inactive
COP(=O)(OC)C(O)C(Cl)(Cl)Cl (stereo unspecified)	inactive	inactive	inactive	inactive	inactive	inactive	inactive	inactive	inactive	inactive
CCCCCC[n+]1ccccc1		inactive	inactive	inactive	61.7 µM (active) and inactive	inactive	inactive	inactive	inactive	inactive
CCC(=O)C(CC(C)N(C)C)(c1ccccc1)c1ccccc1 (stereo unspecified)	inactive	inactive	inactive	inactive	inactive	inactive	inactive	inactive	inactive	inactive
CC[N+]1(C)CCCC1		inactive	inactive	inactive	inactive	inactive	inactive	inactive	inactive	inactive
CCCCCCn1cc[n+](C)c1		inactive	inactive	inactive	11 µM (active) and 24.5 µM (active) and 22.2 µM (active)	inactive	inactive	inactive	inactive	inactive
O=c1nc(O)n(Cl)c(=O)n1Cl			inactive	inactive	inactive	inactive	inactive	inactive	inactive	inactive
CCCCCCCCCCCCCC[P+](CCCCCC)(CCCCCC)CCCCCC		15.4 µM (active) and 19.5 µM (active) and inactive	27.4 µM (active) and 24.5 µM (active)	30.8 µM (active) and 24.5 µM (active) and 1.72 µM (active)	434 nM (active) and 616 nM (active) and 273 nM (active)	inactive	inactive	inactive	inactive	inactive
CC(Cl)(Cl)C(=O)O			inactive	inactive	inactive	inactive	inactive	inactive	inactive	inactive
CCCCCCCCCCn1cc[n+](C)c1		inactive	inactive	inactive		inactive	inactive	inactive	inactive	inactive
O=C(O)C(Cl)Cl		inactive	inactive	inactive	inactive	inactive	inactive	inactive	inactive	inactive
O=[N+]([O-])O			inactive			inactive	inactive	inactive	inactive	
C=CCOC(Cn1ccnc1)c1ccc(Cl)cc1Cl (stereo unspecified)		inactive	inactive	inactive		inactive	inactive	inactive	inactive	inactive
CCCCCCCCn1cc[n+](C)c1		inactive	inactive	inactive		inactive	inactive	inactive	inactive	inactive
CN(C)[C@@H]1C(=O)C(C(N)=O)=C(O)[C@@]2(O)C(=O)C3=C(O)c4c(O)cccc4[C@@](C)(O)[C@H]3[C@H](O)[C@@H]12			inactive	inactive	inactive and 34.4 µM (active)	inactive	inactive	inactive	inactive	
COP(=O)(OC)OC=C(Cl)Cl		inactive	inactive	inactive	inactive	inactive	inactive	inactive	inactive	inactive

SMILES	Potency [1]	Potency [2]	Potency [3]	Potency [4]	Potency [5]	outcome [6]	outcome [7]	outcome [8]	outcome [9]	outcome [10]
O=S(=O)(O)O			inactive	inactive	inactive	inactive	inactive	inactive	inactive	
CCCCn1cc[n+](C)c1			inactive	inactive	inactive	inactive	inactive	inactive	inactive	
O=C(O)c1ccccc1O			inactive							
CCCn1cc[n+](C)c1			inactive	inactive	inactive	inactive	inactive	inactive	inactive	inactive
CC[N+](CC)(CC)CC		inactive	inactive	inactive	inactive	inactive	inactive	inactive	inactive	
CCCCCCCCCCCCOS(=O)(=O)O			inactive	inactive	inactive	inactive	inactive	inactive	inactive	inactive
CCCC[n+]1ccccc1		inactive	inactive	inactive	inactive	inactive	inactive	inactive	inactive	inactive
CCCC[n+]1ccccc1C		inactive	inactive	inactive	inactive	inactive	inactive	inactive	inactive	inactive
Nc1ccc(Cl)cc1		inactive	inactive	inactive	inactive	inactive	inactive	inactive	inactive	inactive
CCCCCCCCCCCCn1cc[n+](C)c1				154 nM (active) and inactive		inactive	inactive	inactive	inactive	inactive
CC(=O)O		inactive	inactive			inactive	inactive	inactive	inactive	
Oc1cccc2cccnc12			inactive	inactive		inactive	inactive	inactive	inactive	
Cc1cc(Cl)ccc1N		inactive	inactive	inactive	inactive	inactive	inactive	inactive	inactive	inactive
COc1ccccc1N		inactive	inactive	inactive	inactive	inactive	inactive	inactive	inactive	inactive
O=C(O)CCl		inactive	inactive	inactive	inactive	inactive	inactive	inactive	inactive	
C[N+](C)(C)Cc1ccccc1		inactive	inactive	inactive	inactive	inactive	inactive	inactive	inactive	inactive
O=c1[nH]c(=O)n(Cl)c(=O)n1Cl			inactive	inactive	inactive	inactive	inactive	inactive	inactive	inactive
CC[n+]1ccccc1		inactive	inactive	inactive	inactive	inactive	inactive	inactive	inactive	inactive
CCCC[n+]1ccc(C)cc1		inactive	inactive	inactive and 48.3 µM (active)		inactive	inactive	inactive	inactive	inactive
CCC[N+]1(C)CCCC1		inactive	inactive	inactive	inactive	inactive	inactive	inactive	inactive	inactive
CCCCCCCCCCCC(=O)O		inactive	inactive	inactive	inactive	inactive	inactive	inactive	inactive	inactive
